# Source: PubChem BioAssay (Tox21)
# Where “and” joins values, the source holds several entries; their conditions need not be identical. Equal values may be shown once. Inconclusive results are not listed. A call without a number means that no potency is given here. A number with no mark means an inactive call. Calls of active or inactive are those of the source. The call rests on the fitted dose curve.
# Assay: p53 small molecule agonists, cell-based qHTS assay: qHTS cell viability counter screen (AID 1963581); further: nearly all actives have a fitted effect of over 45% in size
# Conditions: p53RE-bla HCT-116 viability, ATP luminescence, 16 h; series mostly up to 66 µM; activity change, negative = cytotoxicity: at the top concentration
# From the text: National Center for Advancing Translational Sciences [NCATS]
# Division of Preclinical Innovation [DPI]
# U.S. Environmental Protection Agency [EPA]
# National Institutes of Environmental Health Sciences [NIEHS]
# National Toxicology Program [NTP]
# U.S. Food and Drug Administration [FDA]
# p53, a tumor suppressor protein, is activated following cellular insult, including DNA damage and other cellular stresses. The activation of p53 regulates cell fate by inducing DNA repair, cell cycle arrest, apoptosis, or cellular senescence. The activation of p53, therefore, is a good indicator of DNA damage and other cellular stresses. The CellSensor p53RE-bla HCT-116 cell line (Invitrogen) contains a stably integrated beta-lactamase reporter gene under control of the p53 response elements. The activation of the reporter gene under culture conditions can be detected by fluorescence intensity. This cell line was used to screen the Tox21 compound library in a 1536-well plate format and to identify agonists that activate the p53 signaling pathway. The cytotoxicity of the Tox21 compound library against the p53 RE-bla HCT-116 cell line was tested in parallel by measuring the intra cellular ATP content in the same wells.
# Tox21 Assay Protocol Summary:
# The p53RE-bla cells were dispensed at 4,000 cells/5 ul/well in 1536-well black wall/clear bottom plates using a Multidrop dispenser. After the assay plates were incubated at a 37 C/5% CO2 incubator for 5 hours, 23 nL of compounds dissolved in DMSO, positive controls or DMSO only was transferred to the assay plate by a pin tool. The plates were incubated at 37 C for 16 hours. After 1 uL of LiveBLAzerTM B/G FRET substrate was added using a Flying Reagent Dispenser, the plates were incubated at room temperature for 2 hours, and fluorescence intensity was measured by an Envision plate reader. For cell viability readout that measures cytotoxicity, 4 ul/well of CellTiter-Glo reagent was added into the assay plates using a Flying Reagent Dispenser. After 30 min incubation at room temperature, the luminescence intensity in the plates was measured using a ViewLux plate reader.
# Potency means the concentration at half of the fitted maximal effect.
SMILES,Potency,"activity change, negative = cytotoxicity"
C=CC(C)(CCC=C(C)C)OC(C)=O (stereo not given),inactive,–
CCCOCC(C)O (stereo not given),inactive,–
CC#C[C@]1(O)CC[C@H]2[C@@H]3CCC4=CC(=O)CCC4=C3[C@@H](c3ccc(N(C)C)cc3)C[C@@]21C,inactive,–
CC(C)CCCCCCCOC(=O)CCCCC(=O)OCCCCCCCC(C)C,inactive,–
CCCN(CCC)C(=O)SCC,–,26.8%
O=c1c(-c2ccc(O)cc2)coc2cc(O)cc(O)c12,inactive,–
C[C@]12C[C@H](O)[C@H]3[C@@H](CCC4=CC(=O)CC[C@@]43C)[C@@H]1CC[C@@H]2C(=O)CO,inactive,–
c1ccc2c(c1)ccc1cc3c(ccc4ccccc43)cc12,inactive,–
c1cnc2c(c1)ccc1cccnc12,inactive,–
CCCCCCCCCCCCc1ccccc1,inactive,–
[O-]/[N+](=N\O)c1ccccc1,inactive,–
O=C(O)CS,inactive,–
CCOC(=O)C(C#N)=C(c1ccccc1)c1ccccc1,inactive,–
CCCCC(CC)COC(=O)C(C#N)=C(c1ccccc1)c1ccccc1 (stereo not given),inactive,–
CCCNC(=O)NS(=O)(=O)c1ccc(Cl)cc1,inactive,–
C/C=C(C)/C=C/C=C(C)C,inactive,–
CC1COC(=O)O1 (stereo not given),inactive,–
Nc1ccc(S(=O)(=O)Nc2cnc3ccccc3n2)cc1,inactive,–
Cc1cc(=O)[nH]c(=S)[nH]1,inactive,–
COC(=O)/C=C\C(=O)OC,–,-1.69% [at 30.3 µM]

SMILES,Potency,"activity change, negative = cytotoxicity"
O=C(c1ccccc1)C(O)c1ccccc1 (stereo not given),inactive,–
CC(C)(CO)COC(=O)C(C)(C)CO,inactive,–
O=C1CCC(N2C(=O)c3ccccc3C2=O)C(=O)N1 (stereo not given),inactive,–
CN1C(C(=O)Nc2ccccn2)=C(O)c2ccccc2S1(=O)=O,inactive,–
CC(=O)O[C@]1(C(C)=O)CC[C@H]2[C@@H]3C=C(Cl)C4=CC(=O)[C@@H]5C[C@@H]5[C@]4(C)[C@H]3CC[C@@]21C,inactive,–
CCCCCCCCCCCC[N+](C)(C)Cc1ccccc1,49.7 µM (active) and 22.3 µM (active),–
OC[C@@H](O)[C@@H](O[C@@H]1O[C@H](CO)[C@H](O)[C@H](O)[C@H]1O)[C@H](O)[C@@H](O)CO,inactive,–
O=C(CC(C(=O)OC1CCCCC1)S(=O)(=O)O)OC1CCCCC1 (stereo not given),inactive,–
CC(=O)OCC(COC(C)=O)OC(C)=O,inactive,–
CC(=O)Nc1ccccc1,inactive,–
CC1(C)NC(=O)N(c2ccc([N+](=O)[O-])c(C(F)(F)F)c2)C1=O,–,-4.03%
ClC1=C(Cl)C(Cl)(Cl)C(Cl)=C1Cl,inactive,–
CC(C)(Oc1ccc(Cl)cc1)C(=O)O,inactive,–
C=CCc1ccc(OC)c(OC)c1,inactive,–
O=[N+]([O-])c1cc(C(F)(F)F)ccc1Cl,–,19.8%
COC(=O)CC(=O)OC,inactive,–
NCCCCCCN,inactive,–
O=C(Cl)c1c(Cl)c(Cl)c(C(=O)Cl)c(Cl)c1Cl,inactive,–
Cc1cc(=O)n(-c2ccccc2)n1C,inactive,–
Fc1ccc(Br)cc1,–,-9.91%
